The whole screen tested about 410,000 compounds, of which about 260 (0.063%) were called active. About 2% were inconclusive and are not listed. The sample holds actives, similar compounds and a random draw of the others, so the mix is not that of the screen. Calls follow the shape of the dose curve; as a rule, active = well fitted activation curve with a large enough effect; inconclusive = small, poorly fitted or top-dose-only effect; inactive = no such curve, though single readings can be large or run the other way.
test: qHTS for compounds that reverse cellular toxicity of Amyloid beta (A-beta) peptide in yeast: Primary Screen; details: yeast expressing A-beta42, growth rescue, OD600, 48 h; series mostly up to 46.1 µM; growth rescue: at the top concentration; also: nearly all actives have a fitted effect of over 55% in size
Description: The A-beta peptide is produced by the processing of the amyloid precursor protein (APP) by two proteases, beta and gamma secretases. […] A-beta42 is regarded as the most amyloidogenic form due to its hydrophobicity; however, precisely how A-beta42 induces neurotoxicity is unclear. To understand further this biology and its potential therapeutic implications for human neurodegenerative disease, a quantitative high-throughput screen for compounds that reverse the cellular toxicity of the A-beta peptide was developed. A yeast based screen was used because it recapitulates the salient feature of protein mis-folding disorder accurately. This cell-based phenotypic screen provides a significant, unbiased advantage by letting the compounds and models inform us which proteins or pathways are most relevant. The ideal chemical candidates would therefore have activity in both our primary yeast and secondary neuronal toxicity assays, as well as in mouse models. They will be valuable tools for dissecting diverse protein homeostasis pathologies and could potentially become the focus for future pre-clinical development. For this luminescence assay, inhibition of A-beta rescues the toxic effect in the yeast cell, resulting in increase of signals and the desired phenotype of "Activator". This screen is run against the Molecular Libraries Small Molecule Repository (MLSMR) and the NCGC Sytravon Library Collection.
NIH Chemical Genomics Center [NCGC]
NIH Molecular Libraries Probe Centers Network [MLPCN]
Assay Submitter (PI): Susan Lindquist, Whitehead Institute, Massachusetts Institute of Technology
[1] Vassar R,et al (1999). Beta-secretase cleavage of Alzheimer's amyloid precursor protein by the transmembrane aspartic protease BACE. Science. 286: 735-741.
[2] Yan R, et al (1999). Membrane-anchored aspartyl protease with Alzheimer's disease beta-secretase activity. Nature. 402: 533-536.
Two and a half microliter / well of yeast growth medium were dispensed in a 1536 assay plate. Compounds were pinned using the Kalypsys robotic system followed by addition of 2.5 uL / well yeast solution. The assay plates were incubated at 30 C. After 48 hr, the absorbance signal at 600 nm was obtained using the PerkinElmer ViewLux plate reader to assess yeast growth. The data was normalized to the positive control of an equimolar mixture of ferric chloride (FeCl3) and clioquinol and to the negative control DMSO.

| Compound | growth rescue |
| --- | --- |
| Cc1ccc(C)c(Nc2nnc(-c3ccc(C)c(S(=O)(=O)N4CCCCC4)c3)c3ccccc23)c1 | -13.4% (inactive) |
| O=C(NC1CCCCC1)c1ccc2c(c1)N(Cc1ccc(Cl)cc1)C(=O)c1ccccc1S2=O (stereo unspecified) | 3.65% (inactive) |
| O=C(CSc1nnc(-c2ccccc2F)o1)Nc1cccc(C(F)(F)F)c1 | -0.988% (inactive) |
| CCOc1ccc(CNC(=O)c2cc(=O)[nH]c3ccc(S(=O)(=O)N4CCCCC4)cc23)cc1 | 2.13% (inactive) |
| COc1cccc(CNCc2c(C(=O)O)n(Cc3ccc(C)cc3)c3cc(C)ccc23)c1OC | -3.13% (inactive) |
| COc1cc2c(cc1OC)C(COc1ccc(F)cc1)N(C(=O)c1ccccc1F)CC2 (stereo unspecified) | -9.29% (inactive) |
| COc1ccc(CNC(=O)Cc2coc3ccc(C(C)C)cc23)cc1 | 10.5% (inactive) |
| CCOc1ccccc1NC(=O)CSc1ncc(S(=O)(=O)c2ccc(C(C)(C)C)cc2)c(=O)[nH]1 | -6.06% (inactive) |
| O=C(Nc1c(C(=O)N2CCN(c3ccc(F)cc3)CC2)oc2ccccc12)c1ccco1 | 10.3% (inactive) |
| COc1ccc(S(=O)(=O)c2cn(C)c3cc(N4CCCCC4)c(F)cc3c2=O)cc1 | -5.52% (inactive) |
| CCc1cc2c(cc3c(=O)n(CC(=O)NCc4cccc(Cl)c4)nc(CC)n32)s1 | -1.66% (inactive) |
| Cc1ccc(Cl)cc1N1CCN(C(=O)c2cccn3c(=O)c4cc(Cl)ccc4nc23)CC1 | -4.39% (inactive) |
| Cc1ccc2nc(COc3cccc(NC(=O)c4cccc(Cl)c4)c3)cc(=O)n2c1 | 12.2% (inactive) |
| Cc1ccc(C)c(N2CCN(CCCNC(=O)Nc3ccc(Cl)cc3)CC2)c1 | -11.4% (inactive) |
| CCCCCn1c(=O)[nH]c2cc(C(=O)NCCN(C)CCCC)ccc2c1=O | -5.05% (inactive) |
| COCCN(Cc1ccco1)C(=O)Cn1ncc2c([nH]c3ccccc32)c1=O | -11% (inactive) |
| CCOCCCn1c(SCC(=O)Nc2ccc(CC)cc2)nc2ccccc2c1=O | -1.09% (inactive) |
| Cn1c(=O)cc(OCC(=O)N2CCN(c3ccccc3)CC2)c2ccccc21 | -11% (inactive) |
| Cc1nn(CC(=O)NCCc2ccccc2)c(=O)c2c1sc1ccccc12 | -2.97% (inactive) |
| COc1ccc(OC)c(-c2noc(N3CCN(c4cc(Cl)ccc4C)CC3)n2)c1 | 11% (inactive) |
| O=C(CSc1nccn1-c1ccc(F)cc1)Nc1cccc2ccccc12 | 14.4% (inactive) |
| COc1ccc(-n2ccn(CC(=O)Nc3ccc(C)c(C)c3)c(=O)c2=O)cc1OC | 9.26% (inactive) |
| Cn1c(=O)n(Cc2c(F)cccc2Cl)c(=O)c2c1nc1n2CCN1c1ccc(F)cc1 | -7.14% (inactive) |
| CCOc1ccc(CNC(=O)c2cccc(Nc3nc4ccccc4n4nnnc34)c2)cc1OC | -3.48% (inactive) |
| CCCN(CCC)C(=O)C1CCCN(c2ncnc3c2nc2n3CCCCC2)C1 (stereo unspecified) | -15.7% (inactive) |
| COc1ccc(NC(=O)NC(C)c2c(-n3cccc3)sc(C)c2C)cc1OC (stereo unspecified) | -4.32% (inactive) |
